Measured values as given in PubChem BioAssay (NCATS).
Results filed as inconclusive are left out. The source made the active and inactive calls. The call rests on the fitted dose curve; in most records, active means well fitted activation curve with a large enough effect; inconclusive means small, poorly fitted or top-dose-only effect; inactive means flat fitted curve, though single readings scatter.

Target: D(1A) dopamine receptor (Homo sapiens) (UniProt P21728)
Experiment: HTS Assay for Allosteric Agonists of the Human D1 Dopamine Receptor: Primary Screen for Agonists (AID 488981); on activation: 0% is about no effect
Conditions: Inducible HEK293 T-REx D1 cells, calcium-flux fluorescence, 180 s kinetic; series mostly up to 41.8 µM; activation: at the top concentration
From the text: Dopamine receptors (DARs) are involved in the etiology and/or therapy of a number of neuropsychiatric and endocrine disorders. For instance, all receptor-based antiparkinsonian drugs work via stimulating the […] DAR subtype whereas all FDA-approved antipsychotic agents are antagonists of this receptor. […] There are three different types of allosteric modulators that we are seeking, two of which will stimulate or augment receptor signaling, allosteric agonists and potentiators, while the third, allosteric antagonists, will attenuate receptor signaling. The present primary screening assay measures compound agonism by tracking calcium flux in a […], inducible Hek293 Trex D1 cell line.
Freshly passaged cells are plated in 1536 well black, clear bottom plates at a density of 4000 cells/well in 3 ul of complete media containing 1x tetracycline inducer. After an overnight incubation at 30 C in 5% CO2, cells are loaded with 2 ul of the no wash Calcium Assay Kit (ABD Bioquest) and incubated at room temperature for 30 to 90 minutes. A 10 cycle (1 second/cycle) baseline measurement is taken and then the FDSS online 1536 pintool delivers 23 nl of compound library (as well as dopamine controls) to the plate. The plate is measured for kinetically at 1 cycle/sec for 180 seconds and is considered to be the agonist portion of the assay (eg, compounds which activate a positive calcium response during this portion are flagged as potential agonists). Following the 180 second read, 1 ul of an EC20 of dopamine is delivered by an onboard pipette head. Measurements are taken kinetically for an additional 180 seconds.
Potency means the concentration at half of the fitted maximal effect.

Chain of D(1A) dopamine receptor (Homo sapiens) (P21728 whole entry, looked up): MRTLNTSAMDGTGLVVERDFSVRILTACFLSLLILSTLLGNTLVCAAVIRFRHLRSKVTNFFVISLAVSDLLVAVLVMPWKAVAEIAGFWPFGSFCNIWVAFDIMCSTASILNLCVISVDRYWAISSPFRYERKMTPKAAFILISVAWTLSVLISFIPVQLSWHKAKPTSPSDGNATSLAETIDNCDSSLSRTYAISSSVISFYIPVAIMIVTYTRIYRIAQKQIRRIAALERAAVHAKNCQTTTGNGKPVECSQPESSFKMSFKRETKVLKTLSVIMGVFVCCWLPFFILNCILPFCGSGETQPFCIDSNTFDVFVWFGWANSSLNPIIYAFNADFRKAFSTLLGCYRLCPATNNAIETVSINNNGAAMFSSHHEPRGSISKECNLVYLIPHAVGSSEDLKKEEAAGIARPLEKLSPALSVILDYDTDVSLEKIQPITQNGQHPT

Structure (SMILES) | activation | Potency
OC[C@H]1O[C@@H](n2cnc3c(NC4CCCCC4)ncnc32)[C@H](O)[C@@H]1O | -0.582% (inactive) | 
Nc1ncnc2c1c(I)cn2[C@@H]1C[C@H](N)[C@@H](O)[C@H]1O | -1.16% (inactive) | 
C=C[C@H]1CN2CC[C@@H]1C[C@@H]2[C@@H](O)c1ccnc2ccc(OC)cc12 | 7.62% (inactive) | 
CCCCCC(O)c1cccc(OCc2ccc3ccccc3n2)c1 (stereo not given) | 21% (inactive) | 
O=C1C(SCCO)=C(SCCO)C(=O)c2ccccc21 | 8.62% (inactive) | 
Cc1ccc(S(=O)(=O)/C=C/C#N)cc1 | 0.106% (inactive) | 
Nc1nc(Cl)nc2c1ncn2[C@@H]1O[C@H](COP(=O)(O)OP(=O)(O)OP(=O)(O)O)[C@@H](O)[C@H]1O |  | 891 nM (active)
NC(N)=NC(=O)c1nc(Cl)c(N2CCCCCC2)nc1N | -0.264% (inactive) | 
N=C(N)SCCc1ccc(CCSC(=N)N)cc1 | 23.2% (inactive) | 
Nc1nc(SCc2ccc([N+](=O)[O-])cc2)c2ncn([C@@H]3O[C@H](CO)[C@@H](O)[C@H]3O)c2n1 | -0.582% (inactive) | 
CC(C)ON([C@@H](C(=O)NO)C(C)C)S(=O)(=O)c1ccc(-c2ccccc2)cc1 | 20.6% (inactive) | 
C[N+]1(C)C2CC(OC(=O)[C@H](CO)c3ccccc3)CC1C1OC12 (stereo not given in full) |  | inactive
COc1ccccc1CNCCCCCCNCCCCCCCCNCCCCCCNCc1ccccc1OC | -0.476% (inactive) | 
NC(=S)c1ccc[n+]([C@@H]2O[C@@H](COP(=O)([O-])OP(=O)(O)OC[C@H]3O[C@@H](n4cnc5c(N)ncnc54)[C@H](OP(=O)(O)O)[C@@H]3O)C(O)C2O)c1 (stereo not given in full) | -0.476% (inactive) | 
Ic1ccc(N2CCN(Cc3c[nH]c4ncccc34)CC2)cc1 | 4.65% (inactive) | 
N#C/C(=C\c1c[nH]c2ccccc12)C(=O)c1ccc(O)c(O)c1 | 21% (inactive) | 
N#C/C(=C\c1ccc(-c2cc(Cl)ccc2Cl)o1)C(=O)Nc1cccc2ncccc12 | 5.87% (inactive) | 
Nc1ncnc2c1ncn2[C@@H]1O[C@H](COP(=O)(O)CP(=O)(O)OP(=O)(O)O)[C@@H](O)[C@H]1O | 18.2% (inactive) | 
O=[N+]([O-])c1ccc(CSc2ncnc3c2ncn3[C@@H]2O[C@H](CO)[C@@H](O)[C@H]2O)cc1 | -1.22% (inactive) | 
N.N.N.N.N.N.N.N.N.N.N.N.N.N.O.O.[Ru+4].[Ru+5].[Ru+5] | 1.16% (inactive) | 

Structure (SMILES) | activation | Potency
O=C(Nc1ccccc1)c1cc([N+](=O)[O-])ccc1Cl | -1.37% (inactive) | 
CN(C)C(N)=NCCC[C@H](N)C(=O)O | 0.529% (inactive) | 
NCCCCCCCCCCN | -0.74% (inactive) | 
Cc1ccc(C(=O)O[C@H](C(=O)O)[C@@H](OC(=O)c2ccc(C)cc2)C(=O)O)cc1 (tested in a mixture with another compound) | 0.423% (inactive) | 
O=[N+]([O-])c1ccc2c(c1)S(=O)(=O)C=C2 | -1% (inactive) | 
COc1ccc(/C=C/C(=O)Nc2ccccc2C(=O)O)cc1OC | -0.529% (inactive) | 
CCN(CC)c1ncnc2c1ncn2[C@@H]1O[C@H](COP(=O)(O)OP(=O)(O)C(Br)(Br)P(=O)(O)O)[C@@H](O)[C@H]1O | 0.317% (inactive) | 
Cc1ccccc1CNc1ncnc2c1ncn2C1OC(CO)C(O)C1O (stereo not given) | -1.37% (inactive) | 
O=c1[nH]c2cc([N+](=O)[O-])c([N+](=O)[O-])cc2[nH]c1=O | -0.211% (inactive) | 
O=P(O)(O)C(Cl)(Cl)P(=O)(O)O | -0.582% (inactive) | 
O=c1[nH]c2cc(Cl)c(Cl)cc2[nH]c1=O | -0.0529% (inactive) | 
C=CC(N)CCC(=O)O (stereo not given) | 0.317% (inactive) | 
C[C@@H](NC(=O)/C(C#N)=C/c1ccc(O)c(O)c1)c1ccccc1 | 7.35% (inactive) | 
Cc1nc2sccn2c(=O)c1CCN1CCC(=C(c2ccccc2)c2ccc(F)cc2)CC1 | 1.22% (inactive) | 
O=C(O)CC[C@@H](C(=O)O)N1C(=O)c2ccccc2C1=O | -0.952% (inactive) | 
COc1ccc(NC(=O)/C=C/c2ccc(Cl)cc2)cc1 | 7.4% (inactive) | 
c1cnc2c(c1)ccc1cccnc12 | -0.74% (inactive) | 
CN=c1nc(-c2ccccc2)n(-c2ccccc2)s1 | 20.9% (inactive) | 
CN1[C@@H](CC(=O)c2ccccc2)CCC[C@H]1C[C@H](O)c1ccccc1 | 8.78% (inactive) | 
OC[C@H]1O[C@@H](n2cnc3c(NC4CCCC4)ncnc32)[C@H](O)[C@@H]1O | -0.74% (inactive) | 
